IL1B secr inh: inflammasome signaling inhibition, IL-1 beta readout; THP-1 LPS/ATP IL-1B secretion, AlphaLISA, 16 h; active compounds read low; activity change, % at 57.5 µM; 360,000 tested, 4.7% active; in the data active = activity change below about -50%; inconclusive = mostly about -30% to -49%
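THP-1 cells pretreated 1 hr with compounds (up to 57.5 uM final), then stimulated with LPS (250 ng/mL final) plus ATP (1.25 mM final); secreted IL-1B measured by AlphaLISA after 16 hr, decreased signal indicating inhibition.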
TDP1 inh: inhibitors of human tyrosyl-DNA phosphodiesterase TDP1. Potency, µM (titrated, usually from 130 µM), usual class: inhibitors. Q9NUW8. recombinant TDP1, AlphaScreen DNA substrate cleavage. AID 485290. 350,000 tested, 0.28% active; also: nearly all actives have a fitted effect of over 40% in size
Target sequence (Q9NUW8 whole entry, looked up): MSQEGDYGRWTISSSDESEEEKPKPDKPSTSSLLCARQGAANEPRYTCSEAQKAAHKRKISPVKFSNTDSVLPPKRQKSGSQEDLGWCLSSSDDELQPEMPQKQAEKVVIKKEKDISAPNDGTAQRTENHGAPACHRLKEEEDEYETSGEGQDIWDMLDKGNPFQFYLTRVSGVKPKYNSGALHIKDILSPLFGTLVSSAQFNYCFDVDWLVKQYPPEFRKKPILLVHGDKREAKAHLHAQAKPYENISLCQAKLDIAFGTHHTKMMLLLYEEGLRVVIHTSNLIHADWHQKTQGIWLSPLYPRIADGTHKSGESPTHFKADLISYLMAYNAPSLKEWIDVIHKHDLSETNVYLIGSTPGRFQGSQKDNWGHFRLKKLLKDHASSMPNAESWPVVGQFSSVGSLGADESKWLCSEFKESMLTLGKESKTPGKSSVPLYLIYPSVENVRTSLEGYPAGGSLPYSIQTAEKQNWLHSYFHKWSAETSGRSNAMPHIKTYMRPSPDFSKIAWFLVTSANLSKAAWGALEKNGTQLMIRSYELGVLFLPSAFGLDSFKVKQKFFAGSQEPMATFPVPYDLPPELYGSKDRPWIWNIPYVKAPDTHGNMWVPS
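Compounds were preincubated with Tdp1 (1 nM final) for 15 min at room temperature before substrate (15 nM final) started a 5 min reaction; beads (10 ug/ml final) were then added for 10 min before AlphaScreen detection.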
TGFb inhibitor: inhibitors of TGF-b signaling | 410,000 tested, 1.2% active | AID 588855 | Potency, µM (top dose mostly 46.1 µM), actives largely listed as inhibitors | HepG2 CAGA-GFP TGF-b/SMAD3 reporter, GFP fluorescence, 18 h; TGF-beta stimulated, 500 pg/mL final; also: nearly all actives have a fitted effect of over 65% in size
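Inhibition was scored as loss of TGF-beta-induced (500 pg/mL final, 18 hours, 37 degrees C) GFP in HEPG2 cells carrying a CAGA-GFP reporter, in DMEM with 1% FBS. Well GFP was summed per cell; Activity was normalised to unstimulated and stimulated DMSO wells, then concentration-response fitting.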
DT40 TDP1 no CPT: qHTS for Inhibitors of human tyrosyl-DNA phosphodiesterase 1 (TDP1): qHTS in cells in absence of CPT | Potency, µM (titrated, usually from 46.2 µM), actives largely listed as inhibitors | AID 686978, 2013 | 420,000 tested, 15% active | DT40 Tdp1-/- hTDP1 cells, no CPT, ATP luminescence, 48 h; also: nearly all actives have a fitted effect of over 55% in size
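Growth kinetics read by CellTiter-Glo luminescence after ≥48 hr at 37 °C. Cells: DT40 Tdp1-/- stably carrying human TDP1, 400 per well, compound exposure in the absence of CPT (DMSO vehicle).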
DT40 TDP1 CPT: DT40-hTDP1 cell growth loss with CPT; chicken DT40 Tdp1-/-;hTDP1 cells + 20 nM CPT, ATP luminescence, 48 h; Potency, µM (top dose mostly 46.2 µM), hits mostly inhibitors; 420,000 tested, 12% active; AID 686979; also: nearly all actives have a fitted effect of over 55% in size
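Cell growth measured by CellTiter-Glo luminescence after a minimum 48 h, 37 C compound exposure with 20 nM CPT in Tdp1-knockout DT40 cells stably expressing hTDP1, seeded 400/well; qHTS titration format.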
HepG2 viability: kills HepG2 cells in TGF-b inhibitor counter-screen | AID 588856 | Potency, µM (titrated, usually from 46.1 µM), usual class: cytotoxic | 410,000 tested, 0.76% active | HepG2 CAGA-GFP viability, ATP luminescence, 18 h
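CellTiter-Glo luminescence gave cytotoxicity after 18 hours at 37 degrees C. The cells were HepG2 CAGA-GFP in 1% FBS DMEM, stimulated with 500 pg/mL TGF-beta after compound addition. %Activity was normalised to no-cell wells (complete cell-killing) and DMSO (no toxicity), and curves were fitted and classified.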
Large screens that a line does not name were inactive. An excerpt weighted towards active compounds, which were near 18% of everything screened. Unless noted, calls follow the shape of the dose curve; as a rule, active = well fitted curve in the direction sought with a large enough effect; inconclusive = small, poorly fitted or top-dose-only effect, or another doubt; inactive = no such curve, though single readings can be large; an effect the other way counts as inactive or inconclusive.

O=C(Nc1ccc(C(=O)N2CCCCC2)cc1)C1CC1	none (no result: TDP1 inh)
Cc1nc2cc(OC3(C)CCN(Cc4ccc(OC(F)(F)F)cc4)C3)ccc2s1 (configuration not stated)	DT40 TDP1 no CPT inconclusive, DT40 TDP1 CPT inconclusive (no result: TDP1 inh)
Cn1c(NC(=O)c2cc(Cl)ccc2Cl)cc(=O)n(C)c1=O	none
COc1cc2c3c(c1)c(C1=NC(=S)NC1=O)c(O)n3C(C)(C)C=C2C	none
O=C(NCc1ccc2c(c1)OCO2)c1ccc2c(c1)N(Cc1c(F)cccc1Cl)C(=O)CS2	DT40 TDP1 no CPT 23.1µM, DT40 TDP1 CPT inconclusive
Cc1ccc(C)c(/C=C/C(=O)c2ccccc(=O)c2O)c1	IL1B secr inh -64, TGFb inhibitor inconclusive, DT40 TDP1 no CPT 6.5µM, DT40 TDP1 CPT 10µM
CCn1c(SC(C)C(=O)NCC2CCCO2)nc2scc(-c3ccccc3)c2c1=O (configuration not stated)	DT40 TDP1 no CPT inconclusive, DT40 TDP1 CPT 18.4µM
S=C(Nc1ccccc1)Nc1nccs1	TGFb inhibitor inconclusive, DT40 TDP1 no CPT 3.7µM, DT40 TDP1 CPT 5.2µM
COc1cccc(C(=O)N2CCCc3ccccc32)c1OC	DT40 TDP1 no CPT inconclusive (no result: TDP1 inh)
COC(=O)c1ccc(-n2c(C)cc(C(=O)CSc3ccc(NC(C)=O)cc3)c2C)cc1	DT40 TDP1 no CPT 23µM, DT40 TDP1 CPT inconclusive
O=C1C2CC=CCC2C(=O)N1Cc1nnc(-c2ccccc2Br)o1 (configuration not stated)	TGFb inhibitor inconclusive
C/C(=N\NC(=S)NC1CCCCC1)c1cccs1	DT40 TDP1 no CPT 10.3µM, DT40 TDP1 CPT 13µM
Cc1ccc(NC(=S)N(C)C(c2ccccc2)c2ccccc2)cc1C	TGFb inhibitor inconclusive, DT40 TDP1 no CPT 23µM, DT40 TDP1 CPT inconclusive (no result: TDP1 inh)
COC(=O)c1ccc(-c2ccco2)n1Cc1nc(-c2ccc(OC)c(OC)c2)oc1C	IL1B secr inh inconclusive, TGFb inhibitor inconclusive, DT40 TDP1 no CPT 16µM, DT40 TDP1 CPT 23µM
CCc1nn(CC(=O)NC(C)CCc2ccccc2)c(=O)c2cc3c(OC)cccc3n12 (configuration not stated)	none (no result: IL1B secr inh)
COc1ccc(-c2nc3c(C)cc(Br)cn3c2CC(C)(C)C)cc1OC	TGFb inhibitor inconclusive (no result: TDP1 inh)
CCCn1c(CC)nc([N+](=O)[O-])c1Sc1ccc(F)cc1	DT40 TDP1 no CPT inconclusive, DT40 TDP1 CPT inconclusive
CCCCCn1c(CN2CCN(Cc3ccccc3)CC2)nc2c1c(=O)n(C)c(=O)n2C	DT40 TDP1 no CPT 15µM, DT40 TDP1 CPT 15µM
COc1ccc2[nH]cc(CCNS(=O)(=O)c3ccc(C)cc3)c2c1	DT40 TDP1 CPT inconclusive (no result: TDP1 inh)
O=C(COC(=O)CCCSc1nc2ccccc2[nH]1)NC(=O)NC1CCCC1	none
CC(=O)N1CCc2c(sc(NC(=O)CCS(=O)(=O)c3ccc(C)cc3)c2C#N)C1	DT40 TDP1 no CPT inconclusive, DT40 TDP1 CPT inconclusive
O=C(Nc1cc(S(=O)(=O)Nc2ccccc2Cl)ccc1O)c1cc2c(s1)CCCC2	none
Cc1ccc(-c2nnc(NCc3nc4ccccc4[nH]3)c3ccccc23)cc1S(=O)(=O)N(C)C	DT40 TDP1 no CPT 23.1µM, DT40 TDP1 CPT 10.3µM
COc1ccc(CCCc2nnc(SCC(=O)Nc3nc(C)cs3)n2C)cc1C	DT40 TDP1 no CPT 25.9µM, DT40 TDP1 CPT inconclusive
CCOC(=O)C1(CCOc2ccccc2)CCN(Cc2ccc3nonc3c2)CC1	DT40 TDP1 no CPT 21µM, DT40 TDP1 CPT inconclusive
CCc1ccc(NC(=O)CSC2=Nc3ccccc3C3=NC(CC(=O)NCc4ccc5c(c4)OCO5)C(=O)N23)cc1 (configuration not stated)	DT40 TDP1 no CPT 23µM, DT40 TDP1 CPT inconclusive (no result: IL1B secr inh)
O=S(=O)(c1cccc(S(=O)(=O)N2CCCC2)c1)c1cccc(S(=O)(=O)N2CCCC2)c1	DT40 TDP1 no CPT inconclusive, DT40 TDP1 CPT 13µM
NS(=O)(=O)c1ccc(CCNC(=O)CCNS(=O)(=O)c2ccccc2C(F)(F)F)cc1	none

Compound activity as filed in PubChem.
